Results on one compound are retold here after PubChem BioAssay AID2284057 (EPA ToxCast).

Activity calls are given as the source filed them. How the source made its calls: active means hit-call score of the fitted dose curve at least 0.9, where 1 is the maximum; inactive means score below 0.9.

For the experiment, the target named is CYP2B6, CYP2B6 (gene 1555) (UniProt P20813). Kind of experiment: ERF_FR_ADME_hCYP2B6: Eurofins (ERF) CYP450-related Enzyme Activity (ADME) LeadHunter Assay for CYP2B6. As for the experimental part: ERF_FR_ADME_hCYP2B6 is a biochemical, single-readout assay that uses extracted gene-proteins in a cell-free assay. Measurements were taken 0.5 hour after chemical dosing in a 96-well plate. See CYP2B6 inhibition (recombinant, EFC substrate).ERF_FR_ADME_hCYP2B6 is an assay component calculated from the ERF_FR_ADME_hCYP2B6 assay. It is designed to measure enzyme activity using a type of enzyme reporter as detected by fluorescence intensity of HFC with fluorimetry technology.Data from the assay component ERF_FR_ADME_hCYP2B6 was analyzed at the assay endpoint, ERF_FR_ADME_hCYP2B6, in the positive analysis fitting direction relative to acetonitrile as the negative control and baseline of activity. Using a type of enzyme reporter, loss-of-signal activity can be used to understand changes in enzymatic activity as they relate to gene CYP2B6. To generalize the intended target to other relatable targets, this assay endpoint is annotated to the cyp intended target family, where the subfamily is steroidogenesis-related.
Chain of CYP2B6, CYP2B6 (gene 1555) (P20813 whole entry, looked up): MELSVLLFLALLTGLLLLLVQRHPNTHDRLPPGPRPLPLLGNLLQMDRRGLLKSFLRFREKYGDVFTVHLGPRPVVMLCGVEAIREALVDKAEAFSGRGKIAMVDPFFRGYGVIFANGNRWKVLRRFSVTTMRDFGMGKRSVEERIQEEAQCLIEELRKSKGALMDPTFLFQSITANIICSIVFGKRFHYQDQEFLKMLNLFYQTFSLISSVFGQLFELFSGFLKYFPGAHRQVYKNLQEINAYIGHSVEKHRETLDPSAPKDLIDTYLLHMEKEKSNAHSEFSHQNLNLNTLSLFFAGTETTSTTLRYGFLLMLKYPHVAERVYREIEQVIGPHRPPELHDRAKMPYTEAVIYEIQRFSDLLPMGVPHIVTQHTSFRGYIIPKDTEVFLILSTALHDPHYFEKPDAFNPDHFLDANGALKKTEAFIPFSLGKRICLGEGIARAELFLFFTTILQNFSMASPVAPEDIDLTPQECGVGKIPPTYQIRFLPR
[…] are incubated for 15 minutes at 37 C with Bupropion as substrate and Clopidogrel as control inhibitor. Test Sample Requirements: Minimum for 1) Screen: 25 ul of 10 mM stock -OR- 1 mg (pre-weighed) for 10 uM final testing. 2) Dose Response: 60 ul of 10 mM stock -OR- 1 mg (pre-weighed). uM.
In general, AC50 refers to the concentration at which the activity in the assay is half-maximal. Regarding `O=C(/C=C/c1ccc(O)cc1)CC(=O)/C=C/c1ccc(O)cc1`, the AC50 is 1270 nM (active).
